Test results as given in the supplement of paper PMC11001985.
Values without a mark were called inactive.

Columns and labels:
Test in all cases: lysine labeling ratio R10:1 (500 µM / 50 µM probe), SILAC-ABPP in living cells; higher = lower intrinsic lysine reactivity toward the probe, active = 2 or less
Conditions in all cases: HeLa; probe concentrations 500 vs 50 µM
[1] = target: ACLY (lysine site: K1080) (UniProt P53396)
Procedure, shortened: (§1)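 An alkyne-tagged lysine probe with a disulfide linker labelled living HeLa cells in PBS at room temperature at either 50 µM or 500 µM, using SILAC light and heavy cells in forward and reverse label swaps. Lysates were mixed, clicked to biotin-azide, trypsin-digested, enriched on neutravidin, DTT-released, alkylated and measured by LC-MS/MS on a TIMS-TOF Pro. Each lysine's R is the filtered median high-probe/low-probe MS1 peptide ratio, combined as the median over forward and reverse replicates, with 20 as the upper limit.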

ACLY (lysine site: K272) = ACLY (lysine site: K272) (UniProt P53396)
Procedure, shortened: as §1

ACLY (lysine site: K780) = ACLY (lysine site: K780) (UniProt P53396)
Procedure, shortened: as §1

ACLY (lysine site: K836) = ACLY (lysine site: K836) (UniProt P53396)
Procedure, shortened: as §1

ACLY (lysine site: K968) = ACLY (lysine site: K968) (UniProt P53396)
Procedure, shortened: as §1

ACLY (lysine site: K978) = ACLY (lysine site: K978) (UniProt P53396)
Procedure, shortened: as §1

[2] = target: ADAM10 (lysine site: K273) (UniProt O14672)
Procedure, shortened: as §1

[3] = target: ADAM10 (lysine site: K410) (UniProt O14672)
Procedure, shortened: as §1

[4] = target: ADAM10 (lysine site: K601) (UniProt O14672)
Procedure, shortened: as §1

[5] = target: BACE2 (lysine site: K299) (UniProt Q9Y5Z0)
Procedure, shortened: as §1

BSG (lysine site: K264) = BSG (lysine site: K264) (UniProt P35613)
Procedure, shortened: as §1

CALR (lysine site: K159) = CALR (lysine site: K159) (UniProt P27797)
Procedure, shortened: as §1

CALR (lysine site: K360) = CALR (lysine site: K360) (UniProt P27797)
Procedure, shortened: as §1

CALR (lysine site: K64) = CALR (lysine site: K64) (UniProt P27797)
Procedure, shortened: as §1

CAV1 (lysine site: K47) = CAV1 (lysine site: K47) (UniProt Q03135)
Procedure, shortened: as §1

CDC37 (lysine site: K60) = CDC37 (lysine site: K60) (UniProt Q16543)
Sequence of CDC37 (lysine site: K60) (Q16543 whole entry): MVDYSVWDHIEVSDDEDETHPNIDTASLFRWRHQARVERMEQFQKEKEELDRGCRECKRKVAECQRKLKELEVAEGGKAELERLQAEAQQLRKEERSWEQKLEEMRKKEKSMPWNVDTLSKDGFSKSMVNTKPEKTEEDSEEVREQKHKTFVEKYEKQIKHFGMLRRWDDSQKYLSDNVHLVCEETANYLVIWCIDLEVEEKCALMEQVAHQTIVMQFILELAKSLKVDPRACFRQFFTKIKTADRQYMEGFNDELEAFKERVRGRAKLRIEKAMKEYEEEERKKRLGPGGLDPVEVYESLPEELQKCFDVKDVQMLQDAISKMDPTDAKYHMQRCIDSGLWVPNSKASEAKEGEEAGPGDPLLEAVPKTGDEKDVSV
Procedure, shortened: as §1

[6] = target: CSDE1 (lysine site: K307) (UniProt O75534)
Procedure, shortened: as §1

CSTB (lysine site: K91) = CSTB (lysine site: K91) (UniProt P04080)
Procedure, shortened: as §1

[7] = target: DDX50 (lysine site: K271) (UniProt Q9BQ39)
Sequence of DDX50 (lysine site: K271) (Q9BQ39 whole entry): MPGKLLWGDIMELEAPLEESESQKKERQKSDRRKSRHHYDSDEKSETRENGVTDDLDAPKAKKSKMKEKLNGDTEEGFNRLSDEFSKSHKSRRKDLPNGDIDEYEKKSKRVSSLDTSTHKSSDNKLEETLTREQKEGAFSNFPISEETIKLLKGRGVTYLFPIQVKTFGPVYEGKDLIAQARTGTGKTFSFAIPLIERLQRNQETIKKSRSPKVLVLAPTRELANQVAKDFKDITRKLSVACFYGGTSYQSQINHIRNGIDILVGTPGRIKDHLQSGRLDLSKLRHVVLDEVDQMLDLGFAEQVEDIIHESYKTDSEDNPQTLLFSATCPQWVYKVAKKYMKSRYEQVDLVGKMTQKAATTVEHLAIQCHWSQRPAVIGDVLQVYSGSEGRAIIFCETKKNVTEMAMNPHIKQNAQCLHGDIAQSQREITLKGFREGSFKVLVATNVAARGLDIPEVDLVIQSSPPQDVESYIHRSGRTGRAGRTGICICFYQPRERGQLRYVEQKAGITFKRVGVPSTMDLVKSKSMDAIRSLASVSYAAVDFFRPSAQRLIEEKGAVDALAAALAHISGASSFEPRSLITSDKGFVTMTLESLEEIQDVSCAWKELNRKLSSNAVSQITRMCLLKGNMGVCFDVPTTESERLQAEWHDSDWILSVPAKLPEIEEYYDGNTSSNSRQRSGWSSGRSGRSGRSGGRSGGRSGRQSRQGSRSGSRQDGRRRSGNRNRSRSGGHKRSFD
Procedure, shortened: as §1

[8] = target: DDX50 (lysine site: K432) (UniProt Q9BQ39)
Sequence of DDX50 (lysine site: K432) (Q9BQ39 whole entry): as above
Procedure, shortened: as §1

GART (lysine site: K251) = GART (lysine site: K251) (UniProt P22102)
Procedure, shortened: as §1

[9] = target: HNRNPF (lysine site: K224) (UniProt P52597)
Procedure, shortened: as §1

[10] = target: HNRNPF (lysine site: K87) (UniProt P52597)
Procedure, shortened: as §1

[11] = target: HNRNPF (lysine site: K98) (UniProt P52597)
Procedure, shortened: as §1

[12] = target: HYOU1 (lysine site: K797) (UniProt Q9Y4L1)
Procedure, shortened: as §1

[13] = target: ITIH2 (lysine site: K148) (UniProt P19823)
Procedure, shortened: as §1

[14] = target: ITIH2 (lysine site: K150) (UniProt P19823)
Procedure, shortened: as §1

[15] = target: ITIH2 (lysine site: K190) (UniProt P19823)
Procedure, shortened: as §1

[16] = target: LMAN2 (lysine site: K303) (UniProt Q12907)
Sequence of LMAN2 (lysine site: K303) (Q12907 whole entry): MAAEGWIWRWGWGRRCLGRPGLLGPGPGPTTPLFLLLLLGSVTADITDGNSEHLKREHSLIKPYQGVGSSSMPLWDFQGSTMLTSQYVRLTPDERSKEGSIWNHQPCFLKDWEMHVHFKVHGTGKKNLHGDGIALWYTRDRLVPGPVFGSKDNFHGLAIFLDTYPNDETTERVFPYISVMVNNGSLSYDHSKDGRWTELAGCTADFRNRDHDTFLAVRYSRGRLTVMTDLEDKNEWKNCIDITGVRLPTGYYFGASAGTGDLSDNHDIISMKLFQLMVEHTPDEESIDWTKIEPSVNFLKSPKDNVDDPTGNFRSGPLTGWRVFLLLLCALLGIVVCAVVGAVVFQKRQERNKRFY
Procedure, shortened: as §1

MDH2 (lysine site: K185) = MDH2 (lysine site: K185) (UniProt P40926)
Procedure, shortened: as §1

[17] = target: NCR3LG1 (lysine site: K101) (UniProt Q68D85)
Procedure, shortened: as §1

[18] = target: NECTIN2 (lysine site: K97) (UniProt Q92692)
Procedure, shortened: as §1

PHB (lysine site: K240) = PHB (lysine site: K240) (UniProt P35232)
Procedure, shortened: as §1

[19] = target: PODXL (lysine site: K385) (UniProt O00592)
Procedure, shortened: as §1

[20] = target: PODXL (lysine site: K394) (UniProt O00592)
Procedure, shortened: as §1

[21] = target: PODXL (lysine site: K418) (UniProt O00592)
Procedure, shortened: as §1

[22] = target: PODXL (lysine site: K422) (UniProt O00592)
Procedure, shortened: as §1

[23] = target: PODXL (lysine site: K444) (UniProt O00592)
Procedure, shortened: as §1

[24] = target: PSMD6 (lysine site: K130) (UniProt Q15008)
Sequence of PSMD6 (lysine site: K130) (Q15008 whole entry): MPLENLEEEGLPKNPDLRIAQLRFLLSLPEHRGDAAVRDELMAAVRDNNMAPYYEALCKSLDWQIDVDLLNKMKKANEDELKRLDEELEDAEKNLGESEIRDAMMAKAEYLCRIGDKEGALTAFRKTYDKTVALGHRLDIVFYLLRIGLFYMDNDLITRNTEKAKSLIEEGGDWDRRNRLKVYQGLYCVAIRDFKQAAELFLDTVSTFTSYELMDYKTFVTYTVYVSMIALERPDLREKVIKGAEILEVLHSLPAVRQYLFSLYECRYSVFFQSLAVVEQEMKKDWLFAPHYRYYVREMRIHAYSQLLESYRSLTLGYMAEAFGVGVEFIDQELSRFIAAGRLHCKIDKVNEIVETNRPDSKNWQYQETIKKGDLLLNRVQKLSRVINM
Procedure, shortened: as §1

[25] = target: PSMD6 (lysine site: K372) (UniProt Q15008)
Sequence of PSMD6 (lysine site: K372) (Q15008 whole entry): as above
Procedure, shortened: as §1

[26] = target: PTPRK (lysine site: K227) (UniProt Q15262)
Sequence of PTPRK (lysine site: K227) (Q15262 whole entry): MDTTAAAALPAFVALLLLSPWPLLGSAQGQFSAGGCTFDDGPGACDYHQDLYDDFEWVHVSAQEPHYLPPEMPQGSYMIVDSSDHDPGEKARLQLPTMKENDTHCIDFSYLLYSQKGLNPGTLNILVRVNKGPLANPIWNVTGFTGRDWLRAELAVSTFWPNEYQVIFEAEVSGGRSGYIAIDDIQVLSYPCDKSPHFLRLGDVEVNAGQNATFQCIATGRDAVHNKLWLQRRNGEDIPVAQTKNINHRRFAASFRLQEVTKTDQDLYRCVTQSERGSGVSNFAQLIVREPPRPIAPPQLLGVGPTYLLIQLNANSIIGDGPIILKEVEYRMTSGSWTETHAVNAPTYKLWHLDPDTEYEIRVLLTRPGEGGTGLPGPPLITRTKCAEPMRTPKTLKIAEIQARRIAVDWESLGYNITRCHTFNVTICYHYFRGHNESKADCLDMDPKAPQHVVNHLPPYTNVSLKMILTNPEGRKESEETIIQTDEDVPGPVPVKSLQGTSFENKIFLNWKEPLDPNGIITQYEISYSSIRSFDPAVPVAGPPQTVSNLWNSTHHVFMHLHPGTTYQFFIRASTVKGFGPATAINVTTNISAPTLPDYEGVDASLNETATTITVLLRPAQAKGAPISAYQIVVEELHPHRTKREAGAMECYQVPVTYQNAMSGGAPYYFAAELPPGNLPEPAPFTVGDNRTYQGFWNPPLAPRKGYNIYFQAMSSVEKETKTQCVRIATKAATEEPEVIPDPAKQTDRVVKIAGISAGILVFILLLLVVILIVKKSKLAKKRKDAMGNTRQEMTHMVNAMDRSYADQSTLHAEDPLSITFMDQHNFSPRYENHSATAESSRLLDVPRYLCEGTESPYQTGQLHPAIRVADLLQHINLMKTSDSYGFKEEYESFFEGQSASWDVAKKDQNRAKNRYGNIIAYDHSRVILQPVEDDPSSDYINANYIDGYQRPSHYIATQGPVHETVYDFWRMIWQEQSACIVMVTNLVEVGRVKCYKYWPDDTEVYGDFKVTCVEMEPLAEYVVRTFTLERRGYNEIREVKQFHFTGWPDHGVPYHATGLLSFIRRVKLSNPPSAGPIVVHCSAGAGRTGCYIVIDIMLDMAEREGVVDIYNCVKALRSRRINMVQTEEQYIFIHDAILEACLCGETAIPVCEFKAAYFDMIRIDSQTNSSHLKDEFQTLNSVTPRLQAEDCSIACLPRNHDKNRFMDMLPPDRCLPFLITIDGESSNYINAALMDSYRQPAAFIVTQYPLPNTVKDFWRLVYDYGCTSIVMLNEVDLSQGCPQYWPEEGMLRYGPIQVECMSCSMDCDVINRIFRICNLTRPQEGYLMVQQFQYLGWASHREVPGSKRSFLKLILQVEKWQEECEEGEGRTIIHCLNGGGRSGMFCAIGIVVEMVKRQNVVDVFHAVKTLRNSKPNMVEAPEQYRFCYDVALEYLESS
Procedure, shortened: as §1

[27] = target: PTPRK (lysine site: K244) (UniProt Q15262)
Sequence of PTPRK (lysine site: K244) (Q15262 whole entry): as above
Procedure, shortened: as §1

[28] = target: PTPRK (lysine site: K262) (UniProt Q15262)
Sequence of PTPRK (lysine site: K262) (Q15262 whole entry): as above
Procedure, shortened: as §1

[29] = target: PTPRK (lysine site: K394) (UniProt Q15262)
Sequence of PTPRK (lysine site: K394) (Q15262 whole entry): as above
Procedure, shortened: as §1

[30] = target: PTPRK (lysine site: K397) (UniProt Q15262)
Sequence of PTPRK (lysine site: K397) (Q15262 whole entry): as above
Procedure, shortened: as §1

[31] = target: PTPRK (lysine site: K722) (UniProt Q15262)
Sequence of PTPRK (lysine site: K722) (Q15262 whole entry): as above
Procedure, shortened: as §1

[32] = target: SACM1L (lysine site: K483) (UniProt Q9NTJ5)
Sequence of SACM1L (lysine site: K483) (Q9NTJ5 whole entry): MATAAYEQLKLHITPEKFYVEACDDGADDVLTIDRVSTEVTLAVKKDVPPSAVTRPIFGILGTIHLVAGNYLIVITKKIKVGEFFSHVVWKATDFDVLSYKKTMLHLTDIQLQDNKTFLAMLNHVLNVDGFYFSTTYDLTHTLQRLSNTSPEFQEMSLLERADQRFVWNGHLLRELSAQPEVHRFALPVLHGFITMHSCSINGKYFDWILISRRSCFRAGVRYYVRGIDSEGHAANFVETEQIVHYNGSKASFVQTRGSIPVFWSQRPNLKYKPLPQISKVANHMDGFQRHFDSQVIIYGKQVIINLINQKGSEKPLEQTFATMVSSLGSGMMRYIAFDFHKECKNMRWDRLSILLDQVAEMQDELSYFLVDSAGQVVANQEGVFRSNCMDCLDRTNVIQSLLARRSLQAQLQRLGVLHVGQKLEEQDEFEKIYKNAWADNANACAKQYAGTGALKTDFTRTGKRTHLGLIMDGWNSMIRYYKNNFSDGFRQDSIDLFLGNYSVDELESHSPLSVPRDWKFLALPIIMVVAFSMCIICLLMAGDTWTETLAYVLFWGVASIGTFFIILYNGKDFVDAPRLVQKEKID
Procedure, shortened: as §1

[33] = target: SLC25A3 (lysine site: K218) (UniProt Q00325)
Procedure, shortened: as §1

[34] = target: SLC25A3 (lysine site: K234) (UniProt Q00325)
Procedure, shortened: as §1

[35] = target: SLC25A3 (lysine site: K252) (UniProt Q00325)
Procedure, shortened: as §1

[36] = target: SLC25A3 (lysine site: K304) (UniProt Q00325)
Procedure, shortened: as §1

[37] = target: SLC25A3 (lysine site: K313) (UniProt Q00325)
Procedure, shortened: as §1

[38] = target: SNAP23 (lysine site: K64) (UniProt O00161)
Procedure, shortened: as §1

[39] = target: TMED10 (lysine site: K145) (UniProt P49755)
Procedure, shortened: as §1

TPBG (lysine site: K328) = TPBG (lysine site: K328) (UniProt Q13641)
Procedure, shortened: as §1

TPBG (lysine site: K76) = TPBG (lysine site: K76) (UniProt Q13641)
Procedure, shortened: as §1

[40] = target: TSPAN14 (lysine site: K132) (UniProt Q8NG11)
Procedure, shortened: as §1

[41] = target: UniProt P08729 (lysine site: K273)
Procedure, shortened: as §1

[42] = target: UniProt P08729 (lysine site: K296)
Procedure, shortened: as §1

[43] = target: UniProt P08729 (lysine site: K326)
Procedure, shortened: as §1

[44] = target: UniProt P08729 (lysine site: K331)
Procedure, shortened: as §1

[45] = target: UniProt P08729 (lysine site: K353)
Procedure, shortened: as §1

[46] = target: UniProt P08913 (lysine site: K190)
Procedure, shortened: as §1

[47] = target: UniProt P50895 (lysine site: K482)
Procedure, shortened: as §1

[48] = target: UniProt P50895 (lysine site: K531)
Procedure, shortened: as §1

[49] = target: UniProt Q6ZS17 (lysine site: K71)
Procedure, shortened: as §1

WLS (lysine site: K161) = WLS (lysine site: K161) (UniProt Q5T9L3)
Sequence of WLS (lysine site: K161) (Q5T9L3 whole entry): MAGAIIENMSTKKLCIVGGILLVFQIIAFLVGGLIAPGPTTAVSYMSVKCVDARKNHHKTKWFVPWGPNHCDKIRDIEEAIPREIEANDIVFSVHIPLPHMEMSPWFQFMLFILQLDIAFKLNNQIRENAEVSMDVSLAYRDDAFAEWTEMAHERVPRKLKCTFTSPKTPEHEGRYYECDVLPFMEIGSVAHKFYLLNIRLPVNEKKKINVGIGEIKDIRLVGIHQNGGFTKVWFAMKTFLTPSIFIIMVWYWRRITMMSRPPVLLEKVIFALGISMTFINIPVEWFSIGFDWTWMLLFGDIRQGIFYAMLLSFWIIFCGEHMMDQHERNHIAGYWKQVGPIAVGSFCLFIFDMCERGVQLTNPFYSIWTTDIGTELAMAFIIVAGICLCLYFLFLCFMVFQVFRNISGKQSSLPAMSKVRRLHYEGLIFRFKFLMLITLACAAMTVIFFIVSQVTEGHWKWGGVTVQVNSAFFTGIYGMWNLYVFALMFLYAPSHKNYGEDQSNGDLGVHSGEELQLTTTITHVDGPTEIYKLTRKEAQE
Procedure, shortened: as §1

WLS (lysine site: K168) = WLS (lysine site: K168) (UniProt Q5T9L3)
Sequence of WLS (lysine site: K168) (Q5T9L3 whole entry): as above
Procedure, shortened: as §1

YWHAB (lysine site: K70) = YWHAB (lysine site: K70) (UniProt P31946)
Procedure, shortened: as §1

YWHAZ (lysine site: K85) = YWHAZ (lysine site: K85) (UniProt P63104)
Sequence of YWHAZ (lysine site: K85) (P63104 whole entry): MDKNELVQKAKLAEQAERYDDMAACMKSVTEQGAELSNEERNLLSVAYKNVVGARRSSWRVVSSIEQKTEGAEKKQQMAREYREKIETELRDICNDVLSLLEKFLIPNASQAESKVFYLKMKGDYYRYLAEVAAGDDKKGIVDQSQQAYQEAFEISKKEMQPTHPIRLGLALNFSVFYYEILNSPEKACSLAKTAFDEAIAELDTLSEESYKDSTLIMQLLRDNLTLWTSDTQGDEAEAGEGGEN
Procedure, shortened: as §1

## C#CCNC(=O)CCSSCCC(=O)NCCc1ccc(C=O)c(C=O)c1
[1]
  lysine labeling ratio R10:1: 6.28
ACLY (lysine site: K272)
  lysine labeling ratio R10:1: 2.72
ACLY (lysine site: K780)
  lysine labeling ratio R10:1: 1.27 (active)
ACLY (lysine site: K836)
  lysine labeling ratio R10:1: 3
ACLY (lysine site: K968)
  lysine labeling ratio R10:1: 4.07
ACLY (lysine site: K978)
  lysine labeling ratio R10:1: 2.77
[2]
  lysine labeling ratio R10:1: 2.98
[3]
  lysine labeling ratio R10:1: 1.51 (active)
[4]
  lysine labeling ratio R10:1: 0.81 (active)
[5]
  lysine labeling ratio R10:1: 1.18 (active)
BSG (lysine site: K264)
  lysine labeling ratio R10:1: 2.59
CALR (lysine site: K159)
  lysine labeling ratio R10:1: 1.52 (active)
CALR (lysine site: K360)
  lysine labeling ratio R10:1: 5.32
CALR (lysine site: K64)
  lysine labeling ratio R10:1: 2.12
CAV1 (lysine site: K47)
  lysine labeling ratio R10:1: 1.22 (active)
CDC37 (lysine site: K60)
  lysine labeling ratio R10:1: 2.43
[6]
  lysine labeling ratio R10:1: 1.59 (active)
CSTB (lysine site: K91)
  lysine labeling ratio R10:1: 4.21
[7]
  lysine labeling ratio R10:1: 0.745 (active)
[8]
  lysine labeling ratio R10:1: 1.99 (active)
GART (lysine site: K251)
  lysine labeling ratio R10:1: 5.53
[9]
  lysine labeling ratio R10:1: 6.19
[10]
  lysine labeling ratio R10:1: 2.84
[11]
  lysine labeling ratio R10:1: 3.88
[12]
  lysine labeling ratio R10:1: 6.93
[13]
  lysine labeling ratio R10:1: 3.03
[14]
  lysine labeling ratio R10:1: 3.29
[15]
  lysine labeling ratio R10:1: 4.46
[16]
  lysine labeling ratio R10:1: 1.72 (active)
MDH2 (lysine site: K185)
  lysine labeling ratio R10:1: 3.9
[17]
  lysine labeling ratio R10:1: 2.58
[18]
  lysine labeling ratio R10:1: 0.864 (active)
PHB (lysine site: K240)
  lysine labeling ratio R10:1: 1.3 (active)
[19]
  lysine labeling ratio R10:1: 9.63
[20]
  lysine labeling ratio R10:1: 0.785 (active)
[21]
  lysine labeling ratio R10:1: 2.7
[22]
  lysine labeling ratio R10:1: 0.841 (active)
[23]
  lysine labeling ratio R10:1: 2.06
[24]
  lysine labeling ratio R10:1: 0.957 (active)
[25]
  lysine labeling ratio R10:1: 0.563 (active)
[26]
  lysine labeling ratio R10:1: 3.07
[27]
  lysine labeling ratio R10:1: 1.58 (active)
[28]
  lysine labeling ratio R10:1: 4.25
[29]
  lysine labeling ratio R10:1: 7.37
[30]
  lysine labeling ratio R10:1: 3.52
[31]
  lysine labeling ratio R10:1: 2.01
[32]
  lysine labeling ratio R10:1: 4.06
[33]
  lysine labeling ratio R10:1: 0.82 (active)
[34]
  lysine labeling ratio R10:1: 1.8 (active)
[35]
  lysine labeling ratio R10:1: 3.68
[36]
  lysine labeling ratio R10:1: 4.79
[37]
  lysine labeling ratio R10:1: 4.2
[38]
  lysine labeling ratio R10:1: 1.47 (active)
[39]
  lysine labeling ratio R10:1: 4.28
TPBG (lysine site: K328)
  lysine labeling ratio R10:1: 1.99 (active)
TPBG (lysine site: K76)
  lysine labeling ratio R10:1: 2.54
[40]
  lysine labeling ratio R10:1: 0.603 (active)
[41]
  lysine labeling ratio R10:1: 3.39
[42]
  lysine labeling ratio R10:1: 3.6
[43]
  lysine labeling ratio R10:1: 5.31
[44]
  lysine labeling ratio R10:1: 5.69
[45]
  lysine labeling ratio R10:1: 9.28
[46]
  lysine labeling ratio R10:1: 2.31
[47]
  lysine labeling ratio R10:1: 1.94 (active)
[48]
  lysine labeling ratio R10:1: 2.47
[49]
  lysine labeling ratio R10:1: 5.33
WLS (lysine site: K161)
  lysine labeling ratio R10:1: 9.23
WLS (lysine site: K168)
  lysine labeling ratio R10:1: 5.48
YWHAB (lysine site: K70)
  lysine labeling ratio R10:1: 3.41
YWHAZ (lysine site: K85)
  lysine labeling ratio R10:1: 3.38
